TrxR1 substrate: qHTS Assay for Substrates of Mammalian Selenoprotein Thioredoxin Reductase 1 (TrxR1): qHTS; Thioredoxin reductase 1, cytoplasmic (Rattus norvegicus), O89049; Potency, µM (titrated, usually from 114 µM), without a hit: at the highest dose activity change, negative = substrate turnover; purified TrxR1 substrate turnover, NADPH consumption readout; 0.01% of 390,000 active; also: nearly all actives have a fitted effect of over 50% in size
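Rat TrxR1, dispensed at 90 nM, was prereduced with 400 uM NADPH (final) for 5 min at ~22 deg C, then incubated with compound 15 min before 400 uM selenite. A first-read NADPH fluorescence drop versus no-compound background flagged substrates.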
GALK inhibitor: qHTS Assay for Inhibitors of Human Galactokinase (GALK); Purified GALK, Kinase-Glo residual ATP luminescence; AID 1868, 2009; 0.007% of 270,000 active; P51570; Potency, µM (series often up to 57.5 µM), for inactives: top-dose activity change, negative = inhibition, actives largely listed as inhibitors
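ATP-depletion format; final 35 uM ATP, 100 uM D-galactose, 5 nM enzyme; pH 8.0 HEPES/Mg2+ buffer; 60 min RT; luminescence read 10 min after detection reagent.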
RGS4 inh: Inhibitors of Regulator of G Protein Signaling (RGS) 4: qHTS; Regulator of G-protein signaling 4 (Homo sapiens), P49798; Transcreener GDP fluorescence polarization, RGS4-accelerated GTP hydrolysis; Potency, µM (doses to about 114 µM), without a hit: at the highest dose activity change, negative = inhibition, usual class: inhibitors; 0.039% of 390,000 active; also: nearly all actives have a fitted effect of over 75% in size
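MLSMR compounds (23 nl, pin-transferred) preincubated 10 min at room temperature with a 500nM (2x) first reagent, then RGS4 at 900nM (2x) plus Transcreener GDP mix added; fluorescence polarization (620/688 nm) read before and after 90 min at 30 °C.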
USP2a block: qHTS Assay for Inhibitors of Ubiquitin-specific Protease USP2a Using CHOP2 as the Reporter | Ubiquitin carboxyl-terminal hydrolase 2 (Homo sapiens), O75604 | USP2 core, Ub-CHOP2 coupled fluorogenic reporter, 485/531 | Potency, µM (highest dose often 38.3 µM), inactives show at the highest dose activity change, negative = inhibition, hits mostly inhibitors | 0.01% of 330,000 active | AID 463254, 2010;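 also: plate controls were DMSO wells for no effect and full inhibition by NEM control for full effect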
Target sequence (O75604 whole entry, looked up): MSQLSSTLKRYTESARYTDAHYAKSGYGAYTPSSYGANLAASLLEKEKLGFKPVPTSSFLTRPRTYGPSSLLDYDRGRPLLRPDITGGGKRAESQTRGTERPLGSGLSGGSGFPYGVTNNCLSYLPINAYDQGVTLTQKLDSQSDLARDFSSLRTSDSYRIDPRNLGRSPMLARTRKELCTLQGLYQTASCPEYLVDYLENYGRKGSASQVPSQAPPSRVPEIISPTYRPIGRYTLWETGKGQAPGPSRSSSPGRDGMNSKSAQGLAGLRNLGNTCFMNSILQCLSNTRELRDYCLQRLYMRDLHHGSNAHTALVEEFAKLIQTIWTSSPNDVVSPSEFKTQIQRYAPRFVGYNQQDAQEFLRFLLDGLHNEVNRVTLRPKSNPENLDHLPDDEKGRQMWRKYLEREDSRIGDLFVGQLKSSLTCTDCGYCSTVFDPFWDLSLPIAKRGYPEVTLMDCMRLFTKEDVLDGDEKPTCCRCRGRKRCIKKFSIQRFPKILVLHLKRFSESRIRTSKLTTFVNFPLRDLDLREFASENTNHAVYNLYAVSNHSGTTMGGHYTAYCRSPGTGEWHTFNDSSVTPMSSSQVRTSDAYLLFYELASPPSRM
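Deubiquitinase activity read as fluorescence (485/531 nm) after Ub-CHOP2 cleavage activates the enterokinase reporter on its substrate; USP2 core 10nM, Ub-CHOP2 and substrate 25nM each, 30min compound preincubation then 60min RT; data normalized to NEM, curves fitted.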
Eya2 inh: qHTS Assay for Inhibitors of the Phosphatase Activity of Eya2; Protein phosphatase EYA2 (Homo sapiens), O00167; recombinant Eya2, OMFP fluorescence dephosphorylation (OMFP is methylfluorescein phosphate); Potency, µM (titrated, usually from 76.9 µM), without a hit: top-dose activity, negative = inhibition, usual class: inhibitors; 0.006% of 330,000 active; AID 488837, 2010
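Eya2 protein (added as 0.2 uM solution) was preincubated with compound for 10 min at ambient temperature in 50 mM HEPES pH 7.5, 50 mM NaCl, 5 uM MgCl2, 0.05% BSA, 1 mM DTT. OMFP (added at 50 uM) then reacted 10 min; fluorescence read at 485/525 nm.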
TrxR1 inh: qHTS Assay for Inhibitors of Mammalian Selenoprotein Thioredoxin Reductase 1 (TrxR1): qHTS | Thioredoxin reductase 1, cytoplasmic (Rattus norvegicus), O89049 | recombinant rTrxR1, NADPH fluorescence consumption, selenite substrate | Potency, µM (doses to about 114 µM), without a hit: at the highest dose activity change, negative = inhibition, most hits filed as inhibitors | 1% of 390,000 active | AID 588453, 2011; also: nearly all actives have a fitted effect of over 65% in size
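Rat TrxR1 (90 nM in the dispensed reagent) was pre-reduced with 400 uM NADPH for 5 min at room temperature, then incubated with compound for 15 min. After 400 uM selenite was added, NADPH fluorescence (Ex 340/Em 450 nm) was followed for 8 min.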
* = called active by the depositor; u = inconclusive; x = not tested or not shown; ! = a repeat was not active; [ ] = another dose, or the depositor's remark. Sampled rows, rich in hits. Any-hit rate of the full collection: about 1%. Calls follow the shape of the dose curve; as a rule, active = well fitted curve in the direction sought with a large enough effect; inconclusive = small, poorly fitted or top-dose-only effect, or another doubt; inactive = no such curve, though single readings can be large; an effect the other way counts as inactive or inconclusive. Unless noted, % is scaled to controls: 0 for no effect and ±100 for the full control effect; potency is read from the fitted curve at half-maximal effect.

SMILES	TrxR1 substrate	GALK inhibitor	RGS4 inh	USP2a block	Eya2 inh	TrxR1 inh
NC(=O)COc1ccc(/C=C2\C(=O)ON=C2c2ccccc2)cc1	-8.3%	x	u	1.8%	-10.8%	28.2µM*
COc1ccc(/C=C2/Sc3ccc(C(=O)N4CCOCC4)cc3NC2=O)cc1OC	-5.8%[57.1 µM]	8.8%	-27.7%[56.9 µM]	-2.4%	-0.3%	10.8%[57.1 µM]
Cc1ccnc(NC(c2cccnc2)c2ccc3cccnc3c2O)c1 (stereo not drawn)	5.5%	0.1%	-29.9%	-8.2%	14.7%	3.55µM*
O=C(C[N+]1(CC(O)c2ccccc2)CCOCC1)c1ccccc1 (stereo not drawn)	1.4%	x	x	x	x	14.5%
O=C(COc1ccccc1C(=O)Nc1ccccc1)NCCCCc1ccccc1	-6.7%	x	x	x	x	5.6%
Nc1ccc(/C=C/c2ccnc3ccccc23)c(N)c1	-4.5%	x	x	x	x	u
COc1ccc(OCC#CCN2CC(C)OC(C)C2)cc1 (stereo not drawn)	-2.0%	0.5%	-4.7%	2.1%	-4.0%	15.8µM*
C=CCSc1nnc(N2C(=O)C(O)=C(C(=O)c3ccco3)C2c2ccccc2F)s1 (stereo not drawn)	-14.1%	-1.1%	1.6%	7.8%	9.4%	50.1µM*
O=C(NN1C(=O)/C(=C/c2cc([N+](=O)[O-])ccc2O)SC1=S)c1ccccc1O	x	x	x	-0.6%	-6.8%	x
COC(=O)C(=Cc1ccccc1[N+](=O)[O-])C(=O)OC	3.0%	4.3%	-9.8%	2.7%	10.9%	56.2µM*
N#CC1=C(N)CCC1	-2.1%	x	x	x	x	8.0%
Cc1ccc(-c2csc3ncnc(Sc4nnnn4C4CC4)c23)cc1	-4.5%	x	x	x	x	-3.8%
COc1ccc(CCNC(=O)CSc2ccc(-c3ccco3)nn2)cc1	12.7%	3.8%	-30.5%	0.5%	4.9%	-46.4%
N#CC1=C(N)C(C#N)(C#N)C2(CCC3(CC2)OCCO3)C2CC3(CC=C12)OCCO3 (stereo not drawn)	5.6%	0.3%	-11.7%	0.2%	-6.1%	89.1µM*
CCOC(=O)c1sc2ccccc2c1OC(=O)c1ccc(C)cc1	-21.5%[57.1 µM]	0.0%	-39.5%	2.7%	-11.4%	7.2%[57.1 µM]
O=C(CSc1ccc(-c2ccco2)nn1)c1ccc(F)cc1	-4.3%	1.2%	u	2.8%	0.8%	8.91µM*
CCOc1cc(/C=C2/C(=O)ON=C2C)ccc1OCc1ccccc1	-2.7%	1.0%	u	1.0%	-8.3%	u
O=C(C=Cc1ccco1)c1ccco1	12.7%[57.1 µM]	x	-33.6%	x	x	14.1µM*
O=C(Nc1nc2c(F)cc(F)cc2s1)C1CC(=O)N(Cc2ccco2)C1 (stereo not drawn)	5.7%	-16.3%	-13.6%[11.4 µM]	0.0%	-7.8%	50.1µM*
COc1ccc(CNc2ncnc3nc[nH]c23)cc1	4.4%	x	-4.0%	x	x	6.9%
Cc1ccc(CNC(=O)c2nc(S(=O)(=O)Cc3ccc(C)cc3)ncc2Cl)cc1	3.1%	x	-46.9%	x	x	u
Cc1ccc(N2C(=O)C3C4C=CC(CNC(=S)Nc5ccc(F)cc5)(O4)C3C2=O)cc1 (stereo not drawn)	-12.4%	2.3%	u	0.5%	-6.1%	15.8µM*
Cc1nn(-c2ccccc2)c(C)c1C(=O)OCC(=O)NCc1ccco1	3.8%	1.3%	-28.5%	1.1%	24.2%	56.2µM*
N#Cc1ccc(-c2ccc(C3Nc4ccccc4C(=O)N3O)o2)cc1 (stereo not drawn)	5.1%	x	u	-1.0%	21.0%	7.08µM*
O=C(CNC(=O)C1CCCCC1)OCC(=O)c1ccc(C2CCCCC2)cc1	-5.4%	x	-0.7%	x	x	2.5%

Screens (PubChem)
